The results in this text go back to PubChem BioAssay AID743445 (Broad Institute, 2014).

Structures are written as SMILES. In all, about 310,000 compounds went through this assay and about 1,700 (0.55%) were called active. The entries come from a sample that favours actives as a whole. A number with no mark means an inactive call. No stated cut-off is given here; in the data, active means inhibition above about 50%; inactive means the rest.

The target of this test is Histone-lysine N-methyltransferase NSD2 (Homo sapiens) (UniProt O96028). In words: blockers of NSD2 lysine methylation activity – biochemical, AlphaScreen, single concentration, set 2, primary screen (AID 743445). The note with it: NSD2 peptide methylation, 120 min, at 12.5 µM, hits give high values. For orientation: Alpha assays give light when donor and acceptor beads are brought close together.
Sequence of Histone-lysine N-methyltransferase NSD2 (Homo sapiens) (O96028 whole entry, looked up): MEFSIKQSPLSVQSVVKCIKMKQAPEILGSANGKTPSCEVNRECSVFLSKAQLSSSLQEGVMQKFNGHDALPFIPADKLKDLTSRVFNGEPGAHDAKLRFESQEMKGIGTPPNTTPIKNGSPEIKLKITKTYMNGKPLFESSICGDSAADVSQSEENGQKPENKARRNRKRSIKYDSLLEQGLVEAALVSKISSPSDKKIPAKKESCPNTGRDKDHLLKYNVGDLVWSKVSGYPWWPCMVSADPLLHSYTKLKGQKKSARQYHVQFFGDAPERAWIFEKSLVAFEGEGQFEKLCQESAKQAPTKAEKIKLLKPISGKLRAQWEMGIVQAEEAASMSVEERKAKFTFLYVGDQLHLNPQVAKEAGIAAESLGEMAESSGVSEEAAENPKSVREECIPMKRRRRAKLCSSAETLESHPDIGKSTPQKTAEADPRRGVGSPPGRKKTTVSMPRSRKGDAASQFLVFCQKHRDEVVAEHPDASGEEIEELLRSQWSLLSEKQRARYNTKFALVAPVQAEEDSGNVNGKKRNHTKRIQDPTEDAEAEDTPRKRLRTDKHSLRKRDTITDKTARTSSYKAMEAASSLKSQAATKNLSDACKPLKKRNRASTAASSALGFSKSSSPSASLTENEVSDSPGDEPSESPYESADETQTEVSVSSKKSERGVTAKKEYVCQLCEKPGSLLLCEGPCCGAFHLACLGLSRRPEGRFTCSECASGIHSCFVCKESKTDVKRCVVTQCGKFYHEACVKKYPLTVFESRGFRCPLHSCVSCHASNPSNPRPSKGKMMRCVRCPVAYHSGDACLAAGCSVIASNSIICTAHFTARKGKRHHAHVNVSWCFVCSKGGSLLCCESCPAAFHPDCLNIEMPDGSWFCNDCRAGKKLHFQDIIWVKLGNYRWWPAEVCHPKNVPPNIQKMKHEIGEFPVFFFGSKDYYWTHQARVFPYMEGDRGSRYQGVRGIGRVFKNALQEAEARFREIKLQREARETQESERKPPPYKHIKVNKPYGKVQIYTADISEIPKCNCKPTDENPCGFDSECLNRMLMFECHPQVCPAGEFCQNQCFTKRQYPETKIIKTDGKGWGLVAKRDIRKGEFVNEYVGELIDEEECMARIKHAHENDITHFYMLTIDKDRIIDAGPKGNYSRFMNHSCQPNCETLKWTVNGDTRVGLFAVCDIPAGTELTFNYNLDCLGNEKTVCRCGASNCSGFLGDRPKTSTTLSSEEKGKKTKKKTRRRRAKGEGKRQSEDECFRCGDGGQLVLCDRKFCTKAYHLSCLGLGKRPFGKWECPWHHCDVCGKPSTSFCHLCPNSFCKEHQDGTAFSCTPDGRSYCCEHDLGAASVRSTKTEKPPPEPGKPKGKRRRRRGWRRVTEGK
With `c1cc2c(c(NC3=NCCCS3)c1)CCCC2`, the inhibition was 8.89%.

On to `O=C1NC(=O)C(CCOc2ccccc2)(CCc2ccccc2)C(=O)N1`, for which the inhibition is 1.16%.

With `CC(=CCOc1ccc2ccc(=O)oc2c1)C1=CC(=O)C(C)(C)O1`, the inhibition is 0.448%.

`Cc1c(C(=O)O)cccc1-n1c(C)cc(/C=C2\C(=O)NC(=O)N(c3ccc4c(c3)OCO4)C2=O)c1C`: the inhibition is 65.9% (active).

In the case of `O=c1c2ccccc2[nH]c(=S)n1-c1cccc(Cl)c1`, the inhibition was -7.59%.

As to `CO[C@H]([C@H](C)/C=C/N(C)C=O)[C@@H](C)C(=O)CC[C@H](C)[C@H](O)[C@H](C)[C@H]1OC(=O)/C=C/C(C)=C/[C@H](O)[C@H](OC)C[C@@H]2C=CC[C@@H](C[C@H](OC)[C@@]3(CO3)[C@@H](OC)C[C@@H](OC)[C@@H]1C)O2`, the inhibition is -2.92%.

For the compound `O=C1NC(=O)N(c2ccccc2)C(=O)/C1=C/c1ccc([N+](=O)[O-])s1`, the inhibition is 73.4% (active).

With `COc1cccc(N2C(=O)NC(=O)/C(=C\c3ccc([N+](=O)[O-])s3)C2=O)c1`, the inhibition was 59% (active).

As to `Cc1cc(/C=C2/C(=O)NC(=O)N(Cc3ccco3)C2=O)c(C)n1-c1ccc(C(=O)O)cc1`, the inhibition was 36.8%.

As for `COc1ccc(CN2C(=O)NC(=O)/C(=C\c3ccc(OC)c(OC)c3OC)C2=O)cc1`, the inhibition was 1.88%.

Regarding `CC12CCC(O)CC1CCC1C2CCC2(C)C(C(=O)CC(O)C(F)(F)F)CCC12` (stereo not given), the inhibition is -0.54%.

Regarding `O=C1NC(=O)C(Cc2ccccc2)C(=O)N1`, the inhibition was -1.35%.

Take `CCC(C)(O)C(=O)OC1C(=O)OC2CC3C(C)=CC(=O)C(O)C3(C)C3C4(O)OCC23C1C(C)C4O` (stereo not given): the inhibition is -0.572%.

Take `O=C(c1ccccc1)C(O)(CN1CCCCC1)c1ccccc1` (stereo not given): the inhibition is 1.13%.

Turning to `CC(=O)OC1C2(CC3N4C(=O)C5(CO)SSC4(CC31O)C(=O)N5C)OC(C)C(C)(C)C2=O` (stereo not given), the inhibition is 133% (active).

Take `COc1cccc(N2C(=O)NC(=O)/C(=C\c3cn(C)c4ccccc34)C2=O)c1`: the inhibition is 1.25%.

In the case of `O=c1c2ccccc2nc(CBr)n1-c1ccc(Cl)cc1`, the inhibition was -1.22%.

Regarding `Cc1ccccc1N1C(=O)NC(=O)/C(=C\c2cc(C)n(C)c2C)C1=O`, the inhibition is 5.19%.

Consider `C[C@]12CCCCC1=CC(=O)C1C2CC[C@@]2(C)C1C[C@@H](F)[C@@H]2O` (stereo not given in full), for which the inhibition is -1.58%.

Turning to `O=P(OC1=CCCCC1)(c1ccccc1)c1ccccc1`, the inhibition is 1.12%.

On to `CC(=O)C1(O)CCC2C3CCC4=C(Cl)C(=O)CCC4(C)C3CCC21C` (stereo not given), for which the inhibition was -5.24%.

On to `CCN1C(=O)NC(=O)C2(CCCC2)C1=O`, for which the inhibition was 27.8%.

As for `Cc1cc(N2C(=O)C3CCCN3C2c2ccc(Cl)c(Cl)c2)no1` (stereo not given), the inhibition is 84.4% (active).

Regarding `COc1ccc(C2C=C(C)Oc3c2c(=O)oc2ccccc32)cc1OC` (stereo not given), the inhibition was 1.06%.

In the case of `O=C1NC(=O)N(c2ccc(F)cc2)C(=O)/C1=C/c1ccc2c(c1)CCCN2Cc1ccccc1`, the inhibition was 16.6%.

A word on the inhibition: it is the relative decrease from the control value, in per cent.
